Compounds without any hit were thinned out: in the full panel of roughly 83,000, 20% have a hit.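 48-hour exposure, single concentration, 96-well plates; percent growth endpoint where 0 means no net growth. Active: below 10.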 A number with no mark means an inactive call. The source made the active and inactive calls.
What was measured:
Test in all cases: NCI-60 one-dose screen, 48 h (100 = growth as untreated, 0 = no growth, -100 = all killed)
NCI-H322M lung = settings: 10 µM unless noted
HOP-92 NSCLC = settings: 10 µM unless noted
NCI-H522 lung = settings: 10 µM unless noted
A549/ATCC NSCLC = settings: 10 µM unless noted
K-562 leukemia = settings: 10 µM unless noted
SNB-19 CNS = settings: 10 µM unless noted
LOX IMVI melanoma = settings: 10 µM unless noted
EKVX NSCLC = settings: 10 µM unless noted
SN12C renal = settings: 10 µM unless noted
CCRF-CEM leukemia = settings: 10 µM unless noted
SR leukemia = settings: 10 µM
RPMI-8226 leukemia = settings: 10 µM unless noted
OVCAR-4 ovarian = settings: 10 µM unless noted
IGROV1 ovarian = settings: 10 µM
BT-549 breast = settings: 10 µM
SK-MEL-28 melanoma = settings: 10 µM unless noted
CAKI-1 renal = settings: 10 µM unless noted
HS 578T breast = settings: 10 µM unless noted
HOP-62 NSCLC = settings: 10 µM unless noted

SMILES | growth (NCI-H322M lung) | growth (HOP-92 NSCLC) | growth (NCI-H522 lung) | growth (A549/ATCC NSCLC) [%] | growth (K-562 leukemia) | growth (SNB-19 CNS) [%] | growth (LOX IMVI melanoma) | growth (EKVX NSCLC) [%] | growth (SN12C renal) | growth (CCRF-CEM leukemia) | growth (SR leukemia) | growth (RPMI-8226 leukemia) [%] | growth (OVCAR-4 ovarian) | growth (IGROV1 ovarian) | growth (BT-549 breast) | growth (SK-MEL-28 melanoma) [%] | growth (CAKI-1 renal) | growth (HS 578T breast) | growth (HOP-62 NSCLC) [%]
O=[N+]([O-])c1cc([N+](=O)[O-])c(Cl)c(Cl)c1Cl | 96.5% | 2.39% (active) | -86.5% (active) | 80.3 | 13% | 73.5 | -62.6% (active) | 67.4 | 19.4% | -22.3% (active) | -5% (active) | 12.8 | -31.4% (active) | 22% | 49.8% | – | – | – | –
CC(C)CCC[C@@H](C)[C@H]1CC[C@H]2[C@@H]3CC=C4C[C@@H](OC(=O)Cc5ccc(N(CCCl)CCCl)cc5)CC[C@]4(C)[C@H]3CC[C@]12C | 214% | – | 124% | 112 | 90.4% | 107 | – | 106 | – | 120% | 101% | 108 | – | – | – | 111 | 97% | 117% | –
CC1(C)CC2(CC(C)(C)c3cc(O)c(O)cc32)c2cc(O)c(O)cc21 | 102% | – | 37.4% | 97.2 | – | 104 | – | 95.1 | 94.2% | 84.5% | 70.3% | 103 | 82% | 98.4% | 111% | 97 | 92.3% | 89.2% | –
ClCCN(CCCl)C(c1ccccc1)c1ccc(Cl)cc1 (centres undefined) | – | – | 65% | 88.9 | 42.6% | – | 81.3% | 102 | 41.1% | 15.3% | 5.67% (active) | 42.1 | 96.9% | – | 93.7% | 102 | 10.1% | – | 108
COc1cc(C2CC(=O)Nc3nc(N)[se]c32)cc(OC)c1OC (centres undefined) | – | 138% | 107% | 45.7 | 83.9% | – | 105% | 90 | 64.6% | 96% | 65.8% | – | – | – | 130% | 111 | 113% | 81.9% | 70.9
c1ccc(-c2ccc3ccccc3[o+]2)cc1 | – | 83.2% | 81.2% | 90.8 | 101% | – | 82.2% | 87.1 | 90.2% | 92.4% | 84.5% | 86.4 | 90.5% | 82.7% | – | 111 | – | 94.1% | 96.2
CC12CC[C@H](O)C=C1/C(=N/O)CC1C2CCC2(C)C1CC[C@@H]2O (some centres undefined) | – | – | 90.1% | 103 | – | 104 | 94.3% | 89.6 | 104% | – | – | – | – | 94.4% | 85% | 103 | 84% | – | 96.4
CC(=O)O[C@H]1CCC2C3CCC4=C/C(=N/O)CCC4(C)C3CCC21C (some centres undefined) | – | 89.8% | 83.2% | 99.7 | 45.9% | 90.7 | – | 88.5 | – | – | 36.7% | 89.4 | – | 87.6% | 84.9% | 103 | 80.5% | 55.2% | 93.4
CC(C)(C)N(Cc1ccccc1)N=O | 101% | – | 90.3% | 93.9 | 101% | – | 93.7% | – | 91.9% | 98.4% | – | 99.2 | 98.2% | 103% | 102% | 106 | 92.9% | 109% | –
CC(/C=N/N=C(N)N)=N\N=C(N)N | 10% | – | 61.5% | – | 56.1% | – | 67% | 89.8 | 74.2% | 53% | 70.1% | 74.3 | 66.3% | – | – | 87.1 | 57.7% | 69.3% | –
C[CH2][Pb]([CH2]C)([CH2]C)[O]C(=O)COC | -11.1% (active) | – | – | – | 0.215% (active) | – | -20.8% (active) | – | 2.97% (active) | – | – | – | 9.63% (active) | -13% (active) | -18.8% (active) | – | -10.3% (active) | -2.8% (active) | –
CCCC(C)(C)c1ccc2c(c1)OC(C)(C)[C@@H]1CC=C(C)C[C@@H]21 | – | 100% | 93.2% | 88.2 | 92.3% | – | 96.3% | 106 | 105% | 84.2% | – | – | – | 95.7% | 97.7% | 112 | – | 100% | 90.4

Source: PubChem BioAssay (NCI)
